Measured values from PubChem BioAssay (Tox21).
Results filed as inconclusive are left out. Where a call stands in place of a potency, no number is given. Active and inactive are the calls of the source. The call rests on the fitted dose curve.

biological target: Acetylcholinesterase (Homo sapiens) (UniProt P22303); test: Acetylcholinesterase (AChE) small molecule antagonists: colormetric cell-based qHTS assay (AID 1347395); settings: SH-SY5Y cells AChE activity, colorimetric (Ellman); series mostly up to 115 µM; further: nearly all actives have a fitted effect of over 30% in size
Sequence (P22303 whole entry, looked up): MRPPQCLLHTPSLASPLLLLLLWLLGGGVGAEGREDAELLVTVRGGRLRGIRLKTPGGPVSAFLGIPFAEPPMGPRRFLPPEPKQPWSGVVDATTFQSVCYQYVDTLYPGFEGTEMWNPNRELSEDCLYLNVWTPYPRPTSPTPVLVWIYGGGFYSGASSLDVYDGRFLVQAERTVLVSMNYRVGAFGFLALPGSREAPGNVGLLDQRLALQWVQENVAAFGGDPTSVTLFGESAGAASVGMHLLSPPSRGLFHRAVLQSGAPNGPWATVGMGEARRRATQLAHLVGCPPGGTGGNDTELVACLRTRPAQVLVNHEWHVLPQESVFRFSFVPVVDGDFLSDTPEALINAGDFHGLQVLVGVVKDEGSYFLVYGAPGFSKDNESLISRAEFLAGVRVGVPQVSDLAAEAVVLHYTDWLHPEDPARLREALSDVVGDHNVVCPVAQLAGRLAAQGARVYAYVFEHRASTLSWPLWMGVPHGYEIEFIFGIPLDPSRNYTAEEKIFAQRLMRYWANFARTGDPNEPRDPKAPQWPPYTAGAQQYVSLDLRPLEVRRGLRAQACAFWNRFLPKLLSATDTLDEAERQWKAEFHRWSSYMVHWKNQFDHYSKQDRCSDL
How it was run: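 Homogeneous whole-cell format. SH-SY5Y cells seeded overnight, dosed with compound (30 min, 37 C, 5% CO2), then given DTNB/acetylthiocholine cocktail for 90 min at 37 C; colorimetric signal.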

Question: `C1C[C@@H]2[C@H]3CC[C@H](C3)[C@@H]2C1` was tested. Which Potency did it give?
Answer: The Potency was “inactive”.

Question: `CCCCCCCCCCCCCCCCCC(=O)OCCCCCCCCCCCCCC(C)C` was tested. Which Potency did it give?
Answer: The Potency was “inactive”.

Question: For `CC(C)CCOC(=O)CC(C)C`, which Potency is on record?
Answer: The Potency was “inactive”.

Question: How did the Potency turn out when `O=C(c1ccccc1)C1CCCCC1` was run?
Answer: Its Potency is “inactive”.

Question: Which Potency does the source give for `CN1[C@@H]2CC[C@H]1CC(OC(=O)C(O)c1ccccc1)C2` (stereo not given in full) here?
Answer: Its Potency is “inactive”.

Question: With `CC(C)=CCC/C(C)=C/COC=O` as the compound, how does the Potency read?
Answer: Its Potency is “inactive”.

Question: Which Potency does the source give for `COc1cc(NS(=O)(=O)c2ccc(N)cc2)nc(C)n1` here?
Answer: The Potency was “inactive”.

Question: With `CC1=CC(=O)[C@H]2C[C@@H]1C2(C)C` as the compound, how does the Potency read?
Answer: Its Potency is “inactive”.

Question: With `Clc1ccccc1-c1nc(-c2ccncc2)no1` as the compound, how does the Potency read?
Answer: Its Potency is “inactive”.

Question: Which Potency does the source give for `Nc1ccn([C@@H]2O[C@H](CO)[C@@H](O)C2(F)F)c(=O)n1` here?
Answer: The Potency was “inactive”.

Question: With `O=C(O)c1ccc(CO)o1` as the compound, how does the Potency read?
Answer: The Potency was “inactive”.

Question: For `CC1(C)S[C@@H]2[C@H](N=CN3CCCCCC3)C(=O)N2[C@H]1C(=O)O`, which Potency is on record?
Answer: Its Potency is “inactive”.

Question: How did the Potency turn out when `COC(=O)c1cc(Cl)ccc1OC` was run?
Answer: The Potency was “inactive”.

Question: Which Potency does the source give for `CCCCN(CCCC)C(C(N)=O)c1ccc(OC)cc1` (stereo not given) here?
Answer: Its Potency is “inactive”.

Question: For `c1ccc2cc3c4ccccc4c4ccccc4c3cc2c1`, which Potency is on record?
Answer: Its Potency is “inactive”.

Question: How did the Potency turn out when `CC(=O)c1cc(C)oc1C` was run?
Answer: The Potency was “inactive”.

Question: `COc1ccc(OC(=O)N(CC(=O)O)Cc2ccc(OCCc3nc(-c4ccccc4)oc3C)cc2)cc1` was tested. Which Potency did it give?
Answer: The Potency was “inactive”.

Question: Which Potency does the source give for `O=S1OCCO1` here?
Answer: Its Potency is “inactive”.

Question: Which Potency does the source give for `N#CCc1cccc(C(F)(F)F)c1` here?
Answer: The Potency was “inactive”.

Question: `C=CCCCCCCCCCCCCCC` was tested. Which activity, negative = inhibition did it give?
Answer: The activity, negative = inhibition was 0.819% [at 23.6 µM] (inactive).

Question: Which Potency does the source give for `CC(C)CCC(=O)CCC(C)C` here?
Answer: Its Potency is “inactive”.

Question: How did the Potency turn out when `CCOC(=O)C1=NN(c2ccc(Cl)cc2Cl)C(C)(C(=O)OCC)C1` (stereo not given) was run?
Answer: Its Potency is “inactive”.

Question: Which Potency does the source give for `CCCCCc1ccc(O)cc1` here?
Answer: Its Potency is “inactive”.

Question: With `Sc1nc2ccccc2s1` as the compound, how does the Potency read?
Answer: Its Potency is “inactive”.

Question: `O=C(O)c1cc(Cl)cc([N+](=O)[O-])c1Cl` was tested. Which Potency did it give?
Answer: Its Potency is “inactive”.

Question: Which Potency does the source give for `Cc1ccc(=O)n(-c2ccccc2)c1` here?
Answer: Its Potency is “inactive”.

Question: How did the Potency turn out when `O=CN1CCOCC1` was run?
Answer: The Potency was “inactive”.

Question: For `CC(C)=C1CC[C@@H](C)CC1=O`, which Potency is on record?
Answer: Its Potency is “inactive”.

Question: With `CCN(CC)CCNC(C(=O)OCCC(C)C)c1ccccc1` (stereo not given) as the compound, how does the Potency read?
Answer: Its Potency is “inactive”.

Question: `O=C(/C=C/c1ccc(O)c(O)c1)O[C@@H]1C[C@@](OC(=O)/C=C/c2ccc(O)c(O)c2)(C(=O)O)C[C@@H](O)[C@@H]1O` was tested. Which Potency did it give?
Answer: Its Potency is “inactive”.

Question: Which Potency does the source give for `CC(C)O` here?
Answer: Its Potency is “inactive”.

Question: For `CNCCS(=O)(=O)O`, which Potency is on record?
Answer: The Potency was “inactive”.

Question: For `COP(=O)(O)OP(=O)(O)OC`, which Potency is on record?
Answer: Its Potency is “inactive”.

Question: How did the Potency turn out when `SCCSCCS` was run?
Answer: The Potency was “inactive”.

Question: `O=C(O)c1ccccc1C(=O)Nc1ccc(S(=O)(=O)Nc2nccs2)cc1` was tested. Which Potency did it give?
Answer: Its Potency is “inactive”.

Question: For `CCC(CC)C(C)CCOC(C)=O` (stereo not given), which Potency is on record?
Answer: The Potency was “inactive”.

Question: `CCCCCCCCC(=O)OCC(C)OC(=O)CCCCCCCC` (stereo not given) was tested. Which Potency did it give?
Answer: Its Potency is “inactive”.

Question: How did the Potency turn out when `O=CN1CCCCC1` was run?
Answer: Its Potency is “inactive”.

Question: Which Potency does the source give for `COc1ccnc(CS(=O)c2nc3ccc(OC(F)F)cc3[nH]2)c1OC` (stereo not given) here?
Answer: Its Potency is “inactive”.

Question: For `CC(C)Nc1ccc(NC(C)C)c2c1C(=O)c1ccccc1C2=O`, which Potency is on record?
Answer: Its Potency is “inactive”.
